Test results: PubChem BioAssay AID1159580 (chemical genetic matrix, 2015)
Several values for one entry are separate records, joined by “and”; a condition that tells them apart may be missing. Equal values may be shown once. In all, about 5,500 compounds went through this assay and about 2,000 (36%) were called active. Roughly 18% stayed inconclusive and do not appear here. No stated cut-off is given here; in the data, active means normalized growth mostly below about 0.91 (no sharp cut-off); inconclusive means no clear call, values can overlap the other calls; inactive means mostly above about 0.92. The list shows a part of the results.

Assay: chemical genetic growth profiling, strain panel (AID 1159580);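 further: tested at 20 µM; growth read once vehicle control cultures reached saturation at 30 °C; 1 = growth at the plate median or of vehicle wells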
Conditions: S. cerevisiae deletion strains, growth OD

Measured: normalized growth

Nc1ncnc2c1ncn2[C@@H]1O[C@H](CO)[C@@H](O)[C@@H]1O
inactive: locus YAL013W, strain DEP1, stronger effect = lower value 1.01 | locus YAL021C, strain ccr4, stronger effect = lower value 1 | locus YAL026C, strain drs2, stronger effect = lower value 1.01 | locus YAL030W, strain snc1, stronger effect = lower value 1.01 | locus YBL061C, strain skt5, stronger effect = lower value 1.01 | locus YBR009C, strain hhf1, stronger effect = lower value 1.01 | locus YBR021W, strain FUR4, stronger effect = lower value 1 | locus YBR023C, strain chs3, stronger effect = lower value 1.01 | locus YBR171W, strain sec66, stronger effect = lower value 1.02 | locus YBR229C, strain ROT2, stronger effect = lower value 1.01 | locus YBR231C, strain swc5, stronger effect = lower value 0.997 | locus YBR279W, strain paf1, stronger effect = lower value 1.01 | locus YCL011C, strain gbp2, stronger effect = lower value 1.01 | locus YCL016C, strain dcc1, stronger effect = lower value 1 | locus YCL029C, strain bik1, stronger effect = lower value 1.05 | locus YCL061C, strain MRC1, stronger effect = lower value 1.01 | locus YCL069W, strain vba3, stronger effect = lower value 1.02 | locus YCR088W, strain abp1, stronger effect = lower value 1.01 | locus YDL005C, strain med2, stronger effect = lower value 1.02 | locus YDL035C, strain GPR1, stronger effect = lower value 1.01 | locus YDL040C, strain nat1, stronger effect = lower value 1.01 | locus YDL074C, strain BRE1, stronger effect = lower value 1.01 | locus YDL101C, strain DUN1, stronger effect = lower value 1.01 | locus YDL134C, strain PPH21, stronger effect = lower value 1.01 | locus YDL185W, strain tfp1, stronger effect = lower value 1.02 | locus YDL192W, strain arf1, stronger effect = lower value 1.03 | locus YDR001C, strain nth1, stronger effect = lower value 1.01 | locus YDR069C, strain doa4, stronger effect = lower value 1.01 | locus YDR101C, strain arx1, stronger effect = lower value 1.03 | locus YDR137W, strain rgp1, stronger effect = lower value 1.03 | locus YDR150W, strain NUM1, stronger effect = lower value 1.01 | locus YDR159W, strain sac3, stronger effect = lower value 1.01 | locus YDR162C, strain NBP2, stronger effect = lower value 1.01 | locus YDR195W, strain ref2 1.02 | locus YDR297W, strain sur2, stronger effect = lower value 1.01 | locus YDR318W, strain mcm21, stronger effect = lower value 1.04 | locus YDR334W, strain swr1, stronger effect = lower value 1.01 | locus YDR335W, strain msn5, stronger effect = lower value 1 | locus YDR388W, stronger effect = lower value 1.02 | locus YDR392W, strain spt3, stronger effect = lower value 0.986 | locus YDR502C, strain sam2, stronger effect = lower value 1.03 | locus YEL003W, strain gim4, stronger effect = lower value 1.02 | locus YEL037C, strain rad23, stronger effect = lower value 1.01 | locus YEL061C, strain CIN8 (second series), stronger effect = lower value 1.02 | locus YEL061C, strain CIN8, stronger effect = lower value 1.01 | locus YER015W, strain faa2, stronger effect = lower value 1.01 | locus YER016W, strain bim1, stronger effect = lower value 1.01 | locus YER110C, stronger effect = lower value 1.04 | locus YER111C, strain swi4, stronger effect = lower value 1.01 | locus YER155C, strain BEM2 (second series), stronger effect = lower value 1.02 | locus YER155C, strain BEM2, stronger effect = lower value 1 | locus YER167W, strain BCK2, stronger effect = lower value 1.01 | locus YFR010W, strain ubp6, stronger effect = lower value 1.02 | locus YGL078C, strain dbp3, stronger effect = lower value 1.02 | locus YGL086W, strain mad1, stronger effect = lower value 1.01 | locus YGL167C, strain pmr1, stronger effect = lower value 1.02 | locus YGL173C, strain kem1, stronger effect = lower value 1.01 | locus YGL227W, strain vid30, stronger effect = lower value 1.01 | locus YGL240W, strain doc1, stronger effect = lower value 1.02 | locus YGL248W, strain PDE1, stronger effect = lower value 1.01 | locus YGL253W, strain hxk2, stronger effect = lower value 1.02 | locus YGR078C, strain PAC10, stronger effect = lower value 1.01 | locus YGR135W, strain pre9, stronger effect = lower value 1.03 | locus YGR229C, strain SMI1, stronger effect = lower value 1.01 | locus YGR252W, strain gcn5, stronger effect = lower value 1.06 | locus YHR013C, strain ard1, stronger effect = lower value 1.03 | locus YHR027C, strain rpn1, stronger effect = lower value 1.01 | locus YHR030C, strain SLT2, stronger effect = lower value 1.01 and 0.991 | locus YHR079C, strain IRE1 (second series), stronger effect = lower value 1.02 | locus YHR079C, strain IRE1, stronger effect = lower value 0.995 | locus YHR094C, strain hxt1, stronger effect = lower value 1.02 | locus YHR129C, strain ARP1, stronger effect = lower value 1 | locus YHR142W, strain chs7, stronger effect = lower value 1.03 | locus YHR200W, strain rpn10, stronger effect = lower value 1.03 | locus YIL066C, strain RNR3, stronger effect = lower value 1.01 | locus YIL073C, strain SPO22, stronger effect = lower value 1.08 | locus YIL125W, strain kgd1, stronger effect = lower value 1.02 | locus YIR030C, strain dcg1, stronger effect = lower value 1.03 | locus YJL092W, strain hpr5, stronger effect = lower value 1.01 | locus YJL095W, strain BCK1 (second series), stronger effect = lower value 1.01 | locus YJL095W, strain BCK1, stronger effect = lower value 1.03 and 0.999 | locus YJL115W, strain asf1, stronger effect = lower value 1.01 | locus YJL129C, strain trk1, stronger effect = lower value 1.01 | locus YJL134W, strain LCB3, stronger effect = lower value 1.01 | locus YJL154C, strain vps35, stronger effect = lower value 1.02 | locus YJL164C, strain tpk1, stronger effect = lower value 1.03 | locus YJL166W, strain qcr8, stronger effect = lower value 1.01 | locus YJL168C, strain set2, stronger effect = lower value 1.03 | locus YJL187C, strain SWE1 (second series), stronger effect = lower value 1.02 | locus YJL187C, strain SWE1, stronger effect = lower value 1.01 | locus YJR043C, strain POL32, stronger effect = lower value 1.02 | locus YJR066W, strain TOR1, stronger effect = lower value 0.943
